Data reported in PubChem BioAssay AID1159580 (chemical genetic matrix, 2015).
Hit rate of the full screen: of about 5,500 compounds, about 2,000 (36%) were called active. About 18% were inconclusive and are not listed. Cut-off read from the data, not from the text of the source: active = normalized growth mostly below about 0.91 (no sharp cut-off); inconclusive = no clear call, values can overlap the other calls; inactive = mostly above about 0.92. Some of the results follow.

Assay: chemical genetic growth profiling, strain panel (AID 1159580);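 note: tested at 20 µM; growth read once vehicle control cultures reached saturation at 30 °C; 1 = growth at the plate median or of vehicle wells; lower values mean less growth of the strain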
Settings: growth OD

Measured: normalized growth

COc1cc([C@@H]2c3cc4c(c(O)c3C[C@H]3COC(=O)[C@@H]32)OCO4)cc(OC)c1OC
inactive: S. cerevisiae deletion strains, locus YJR043C, strain POL32, stronger effect = lower value 0.989 | S. cerevisiae deletion strains, locus YJR075W, strain HOC1, stronger effect = lower value 0.996 | S. cerevisiae deletion strains, locus YKL009W, strain mrt4, stronger effect = lower value 0.983 | S. cerevisiae deletion strains, locus YKL068W, stronger effect = lower value 0.979 | S. cerevisiae deletion strains, locus YKL085W, strain MDH1 (second series), stronger effect = lower value 0.973 | S. cerevisiae deletion strains, locus YKL085W, strain MDH1, stronger effect = lower value 0.973 | S. cerevisiae deletion strains, locus YKL160W, strain elf1, stronger effect = lower value 1 | S. cerevisiae deletion strains, locus YKL190W, strain CNB1, stronger effect = lower value 0.986 | S. cerevisiae deletion strains, locus YKR001C, strain vps1, stronger effect = lower value 1 | S. cerevisiae deletion strains, locus YKR026C, strain gcn3, stronger effect = lower value 0.985 | S. cerevisiae deletion strains, locus YKR091W, strain srl3, stronger effect = lower value 0.995 | S. cerevisiae deletion strains, locus YLL001W, strain dnm1, stronger effect = lower value 0.991 | S. cerevisiae deletion strains, locus YLL026W, stronger effect = lower value 0.993 | S. cerevisiae deletion strains, locus YLL041C, strain sdh2, stronger effect = lower value 0.99 | S. cerevisiae deletion strains, locus YLR027C, strain aat2, stronger effect = lower value 0.974 | S. cerevisiae deletion strains, locus YLR039C, strain RIC1, stronger effect = lower value 0.921 | S. cerevisiae deletion strains, locus YLR058C, strain SHM2, stronger effect = lower value 0.982 | S. cerevisiae deletion strains, locus YLR102C, strain apc9, stronger effect = lower value 0.976 | S. cerevisiae deletion strains, locus YLR221C, strain rsa3, stronger effect = lower value 0.959 | S. cerevisiae deletion strains, locus YLR258W, strain gsy2, stronger effect = lower value 1.01 | S. cerevisiae deletion strains, locus YLR262C, strain YPT6 (second series), stronger effect = lower value 0.989 | S. cerevisiae deletion strains, locus YLR262C, strain YPT6, stronger effect = lower value 0.907 | S. cerevisiae deletion strains, locus YLR268W, strain sec22, stronger effect = lower value 1.01 | S. cerevisiae deletion strains, locus YLR320W, strain mms22, stronger effect = lower value 0.963 | S. cerevisiae deletion strains, locus YLR330W, strain CHS5, stronger effect = lower value 0.981 | S. cerevisiae deletion strains, locus YLR342W, strain FKS1 (second series), stronger effect = lower value 0.971 | S. cerevisiae deletion strains, locus YLR342W, strain FKS1, stronger effect = lower value 0.983 | S. cerevisiae deletion strains, locus YLR357W, strain rsc2, stronger effect = lower value 0.999 | S. cerevisiae deletion strains, locus YLR370C, strain arc18, stronger effect = lower value 1 | S. cerevisiae deletion strains, locus YLR371W, strain rom2, stronger effect = lower value 0.946 | S. cerevisiae deletion strains, locus YLR384C, strain iki3, stronger effect = lower value 0.98 | S. cerevisiae deletion strains, locus YLR418C, strain cdc73, stronger effect = lower value 1.01 | S. cerevisiae deletion strains, locus YML016C, strain PPZ1, stronger effect = lower value 0.992 | S. cerevisiae deletion strains, locus YML032C, strain rad52, stronger effect = lower value 0.991 | S. cerevisiae deletion strains, locus YML120C, strain ndi1, stronger effect = lower value 0.998 | S. cerevisiae deletion strains, locus YML124C, strain tub3, stronger effect = lower value 0.988 | S. cerevisiae deletion strains, locus YMR058W, strain fet3, stronger effect = lower value 0.999 | S. cerevisiae deletion strains, locus YMR078C, strain ctf18, stronger effect = lower value 0.995 | S. cerevisiae deletion strains, locus YMR125W, strain sto1, stronger effect = lower value 0.986 | S. cerevisiae deletion strains, locus YMR129W, stronger effect = lower value 0.984 | S. cerevisiae deletion strains, locus YMR205C, strain PFK2, stronger effect = lower value 0.982 | S. cerevisiae deletion strains, locus YMR223W, strain ubp8, stronger effect = lower value 0.987 | S. cerevisiae deletion strains, locus YMR231W, strain pep5, stronger effect = lower value 0.991 | S. cerevisiae deletion strains, locus YMR263W, strain SAP30, stronger effect = lower value 1 | S. cerevisiae deletion strains, locus YMR307W, strain GAS1, stronger effect = lower value 1.02 | S. cerevisiae deletion strains, locus YNL067W, strain RPL9B, stronger effect = lower value 1.02 | S. cerevisiae deletion strains, locus YNL071W, strain lat1, stronger effect = lower value 1.01 | S. cerevisiae deletion strains, locus YNL128W, strain TEP1, stronger effect = lower value 0.989 | S. cerevisiae deletion strains, locus YNL153C, strain GIM3, stronger effect = lower value 1.03 | S. cerevisiae deletion strains, locus YNL209W, strain ssb2, stronger effect = lower value 1 | S. cerevisiae deletion strains, locus YNL233W, strain BNI4, stronger effect = lower value 1.04 | S. cerevisiae deletion strains, locus YNL248C, strain rpa49, stronger effect = lower value 0.984 | S. cerevisiae deletion strains, locus YNL250W, strain rad50, stronger effect = lower value 0.955 | S. cerevisiae deletion strains, locus YNL271C, strain bni1, stronger effect = lower value 0.973 | S. cerevisiae deletion strains, locus YNL298W, strain CLA4, stronger effect = lower value 0.976 | S. cerevisiae deletion strains, locus YNL307C, strain MCK1, stronger effect = lower value 0.992 | S. cerevisiae deletion strains, locus YNL322C, strain KRE1 (second series), stronger effect = lower value 1 | S. cerevisiae deletion strains, locus YNL322C, strain KRE1, stronger effect = lower value 0.979 | S. cerevisiae deletion strains, locus YNR049C, strain mso1, stronger effect = lower value 0.986 | S. cerevisiae deletion strains, locus YNR052C, strain pop2, stronger effect = lower value 0.975 | S. cerevisiae deletion strains, locus YOL006C, strain TOP1, stronger effect = lower value 1.08 | S. cerevisiae deletion strains, locus YOL012C, strain htz1 0.866 | S. cerevisiae deletion strains, locus YOL147C, strain pex11, stronger effect = lower value 0.985 | S. cerevisiae deletion strains, locus YOR001W, strain rrp6, stronger effect = lower value 0.957 | S. cerevisiae deletion strains, locus YOR061W, strain CKA2, stronger effect = lower value 0.986 | S. cerevisiae deletion strains, locus YOR069W, strain VPS5, stronger effect = lower value 0.992 | S. cerevisiae deletion strains, locus YOR070C, strain gyp1, stronger effect = lower value 0.987 | S. cerevisiae deletion strains, locus YOR080W, strain dia2, stronger effect = lower value 0.98 | S. cerevisiae deletion strains, locus YOR083W, strain WHI5, stronger effect = lower value 1.01 | S. cerevisiae deletion strains, locus YOR106W, strain vam3, stronger effect = lower value 1 | S. cerevisiae deletion strains, locus YOR136W, strain idh2, stronger effect = lower value 0.984 | S. cerevisiae deletion strains, locus YOR144C, strain elg1, stronger effect = lower value 0.984 | S. cerevisiae deletion strains, locus YOR184W, strain ser1, stronger effect = lower value 0.973 | S. cerevisiae deletion strains, locus YOR265W, strain rbl2, stronger effect = lower value 0.992 | S. cerevisiae deletion strains, locus YOR270C, strain vph1, stronger effect = lower value 0.98 | S. cerevisiae deletion strains, locus YOR290C, strain snf2, stronger effect = lower value 0.987 | S. cerevisiae deletion strains, locus YOR316C, strain cot1, stronger effect = lower value 0.983 | S. cerevisiae deletion strains, locus YPL051W, strain arl3, stronger effect = lower value 0.965 | S. cerevisiae deletion strains, locus YPL055C, strain LGE1, stronger effect = lower value 1.03 | S. cerevisiae deletion strains, locus YPL078C, strain atp4, stronger effect = lower value 1.01 | S. cerevisiae deletion strains, locus YPL106C, strain sse1, stronger effect = lower value 0.987 | S. cerevisiae deletion strains, locus YPL240C, strain hsp82, stronger effect = lower value 0.992 | S. cerevisiae deletion strains, locus YPL241C, strain CIN2, stronger effect = lower value 0.987 | S. cerevisiae deletion strains, locus YPR119W, strain clb2, stronger effect = lower value 0.979 | S. cerevisiae deletion strains, locus YPR141C, strain kar3, stronger effect = lower value 0.979 | S. cerevisiae deletion strains, locus YPR163C, strain tif3, stronger effect = lower value 0.97 | S. cerevisiae deletion strains, locus YPR167C, strain met16, stronger effect = lower value 0.971 | S. cerevisiae deletion strains, strain wtn01, stronger effect = lower value 1 | S. cerevisiae strains, strain wild type, stronger effect = lower value 0.99
